This is an account of results in PubChem BioAssay (NCI).

Among the test systems are SK-MEL-2 melanoma; EKVX NSCLC; SN12C renal; UO-31 renal; TK-10 renal; A498 renal; CCRF-CEM leukemia; MOLT-4 leukemia; RPMI-8226 leukemia; OVCAR-8 ovarian; OVCAR-5 ovarian; OVCAR-4 ovarian; SK-OV-3 ovarian; IGROV1 ovarian; OVCAR-3 ovarian; HS 578T breast; NCI/ADR-RES ovarian; SR leukemia; CAKI-1 renal.
Common to all, as to assay: NCI-60 one-dose screen, 48 h (100 = growth as untreated, 0 = no growth, -100 = all killed)
Common to all, as to conditions: 10 µM unless noted

The structures appear in SMILES notation. This is part of a sample that, as a whole, favours compounds with a hit. Of some 83,000 tested, about 20% had one in any assay.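 Assay: single dose, 48 h. Readout: percent growth (0 = no net growth; negative = cell death). Active: <10.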 Values without a mark were called inactive. Calls of active or inactive are those of the source.

With `CN1C[C@@H](c2ccc(Cl)cc2)[C@]2(NC(=S)N(c3ccccc3)C2=O)[C@@]12C(=O)NC1C=CC(Br)=C[C@H]12` (stereo not given in full), the growth is 61.2% in the assay with SK-MEL-2 melanoma; 71.1% with EKVX NSCLC; 46.1% in the assay with SN12C renal; 40.4% with UO-31 renal; 87.2% with TK-10 renal; 80.2% in the assay with A498 renal. The growth in the assay with CCRF-CEM leukemia is 30.5%; with MOLT-4 leukemia, 21.4%; in the assay with RPMI-8226 leukemia, 29.3%; in the assay on OVCAR-8 ovarian, 70.1%; in the assay with OVCAR-5 ovarian, 101%; with OVCAR-4 ovarian it was 71.6%. Also, the growth is 77.2% in the assay with SK-OV-3 ovarian; 56% in the assay with IGROV1 ovarian; 77.2% in the assay on OVCAR-3 ovarian; 68.4% with HS 578T breast; 64.3% in the assay on NCI/ADR-RES ovarian.
Turning to `COc1cc2c(cc1OC)-c1ccc3cc4c(cc3c1N(CCN1CCCC1)C2)OCO4`, the growth is 57.9% with SK-MEL-2 melanoma; 36.3% with EKVX NSCLC; -29.9% (active) in the assay on SN12C renal; 32.7% with UO-31 renal; 34.2% in the assay on TK-10 renal; -2.77% (active) in the assay on A498 renal. Further, the growth is -5.95% (active) with CCRF-CEM leukemia; 2.96% (active) in the assay on MOLT-4 leukemia; 1.64% (active) with SR leukemia; -36.2% (active) with RPMI-8226 leukemia; 6.81% (active) in the assay on OVCAR-8 ovarian; 30% in the assay with OVCAR-5 ovarian. In addition, the growth in the assay with OVCAR-4 ovarian is 33.8%; with SK-OV-3 ovarian it was -13.5% (active); in the assay on IGROV1 ovarian, 4.12% (active); in the assay with OVCAR-3 ovarian it was 15.3%; with HS 578T breast it was 16.2%; in the assay with NCI/ADR-RES ovarian, 60.7%.
Regarding `COc1cc2c(cc1OC)-c1ccc3cc4c(cc3c1N(CCCN1CCCCC1)C2)OCO4`, the growth was 68.8% in the assay on SK-MEL-2 melanoma; 69.4% in the assay with EKVX NSCLC; 30.5% with SN12C renal; 37.6% in the assay with UO-31 renal; 73.2% with TK-10 renal; 65% in the assay with A498 renal. In addition, the growth with CCRF-CEM leukemia was 19.6%; with MOLT-4 leukemia it was 6.01% (active); in the assay with SR leukemia, -7.48% (active); with RPMI-8226 leukemia, 14.5%; with OVCAR-8 ovarian, 32.6%; with OVCAR-5 ovarian, 74.7%. In addition, the growth with OVCAR-4 ovarian was 63.4%; in the assay on SK-OV-3 ovarian it was 75.7%; in the assay on IGROV1 ovarian it was 33.7%; in the assay on OVCAR-3 ovarian, 60.8%; in the assay with HS 578T breast, 56.1%; in the assay on NCI/ADR-RES ovarian, 54.7%.
As to `CCOC(=O)c1ccc(NC(=O)CCCN(CC)CC)cc1`, the growth with SK-MEL-2 melanoma was 73%; with EKVX NSCLC it was 105%; in the assay with SN12C renal, 106%; in the assay with UO-31 renal, 88.7%; in the assay with TK-10 renal, 88.2%; with A498 renal, 118%. Also, the growth is 106% in the assay on CCRF-CEM leukemia; 95.7% in the assay on MOLT-4 leukemia; 92.8% with SR leukemia; 97.8% in the assay on RPMI-8226 leukemia; 102% in the assay on OVCAR-8 ovarian; 106% in the assay with OVCAR-5 ovarian. For the same compound, the growth in the assay with OVCAR-4 ovarian was 111%; with SK-OV-3 ovarian, 109%; in the assay with IGROV1 ovarian, 107%; in the assay on HS 578T breast, 119%; with NCI/ADR-RES ovarian it was 99%.
In the case of `O=C(NC1CCOCC1)c1ccc2c(c1)CN(c1ncc(Cc3cccc(-n4cccn4)c3)s1)CC2`, the growth was 54.9% with SK-MEL-2 melanoma; 53.5% in the assay on EKVX NSCLC; 82.1% in the assay on SN12C renal; 64.4% with UO-31 renal; 81.7% in the assay on TK-10 renal; 46.6% in the assay with A498 renal. Further, the growth is 52.1% with CCRF-CEM leukemia; 40.3% with MOLT-4 leukemia; 56.2% in the assay with SR leukemia; 38.3% in the assay with RPMI-8226 leukemia; 76.6% in the assay on OVCAR-8 ovarian; 95.1% in the assay on OVCAR-5 ovarian. Further, the growth is 62.1% with OVCAR-4 ovarian; 78.6% with SK-OV-3 ovarian; 89.8% in the assay with IGROV1 ovarian; 78.4% with OVCAR-3 ovarian; 96% with HS 578T breast; 63.5% in the assay on NCI/ADR-RES ovarian.
Consider `COc1cc2c(=O)n(CCCn3ccnc3)c3c4cc5c(cc4ccc3c2cc1OC)OCO5`, for which the growth was 22% with SK-MEL-2 melanoma; 21.3% with EKVX NSCLC; 16.9% in the assay on SN12C renal; -27.3% (active) in the assay with UO-31 renal; 35.3% in the assay on TK-10 renal; -75.6% (active) with A498 renal. The growth is 3.73% (active) in the assay with CCRF-CEM leukemia; 3.68% (active) in the assay with MOLT-4 leukemia; 10.5% in the assay on SR leukemia; -31.9% (active) in the assay with RPMI-8226 leukemia; 15.1% in the assay with OVCAR-8 ovarian; 13.9% in the assay on OVCAR-5 ovarian. The growth in the assay on OVCAR-4 ovarian was 28.6%; with SK-OV-3 ovarian, -11.4% (active); in the assay with IGROV1 ovarian, 19.5%; in the assay on OVCAR-3 ovarian, -8.36% (active); in the assay with HS 578T breast it was 32.4%; in the assay with NCI/ADR-RES ovarian, 10.5%.
Consider `Cc1ccc(Nc2ccc(Nc3ccc(C)cc3S(=O)(=O)O)c3c2C(=O)c2ccccc2C3=O)c(S(=O)(=O)O)c1`, for which the growth in the assay on SK-MEL-2 melanoma was 101%; in the assay on EKVX NSCLC it was 91.5%; with SN12C renal, 98.5%; with UO-31 renal, 78.4%; in the assay with TK-10 renal, 98.3%; in the assay on A498 renal, 119%. The growth in the assay on MOLT-4 leukemia was 116%; with SR leukemia, 108%; in the assay on RPMI-8226 leukemia it was 87.8%; in the assay on OVCAR-8 ovarian it was 97.6%; with OVCAR-5 ovarian it was 106%; in the assay with OVCAR-4 ovarian, 102%. The growth was 111% in the assay with SK-OV-3 ovarian, 95.5% in the assay on OVCAR-3 ovarian, 88.7% with HS 578T breast and 102% in the assay on NCI/ADR-RES ovarian.
Turning to `Cc1cc(-c2ccccc2)cc(SC#N)[n+]1[O-]`, the growth is 49.1% in the assay with SK-MEL-2 melanoma; 26.2% in the assay on EKVX NSCLC; 51.7% with SN12C renal; 40.4% in the assay on UO-31 renal; 55.9% in the assay on TK-10 renal; 67.7% with A498 renal. Also, the growth in the assay with CCRF-CEM leukemia was 6.22% (active); with MOLT-4 leukemia, 10.1%; in the assay with SR leukemia, 8.25% (active); in the assay on RPMI-8226 leukemia it was 19.2%; with OVCAR-8 ovarian it was 31.7%; with OVCAR-5 ovarian, 75.4%. Besides, the growth is 41.2% in the assay with OVCAR-4 ovarian; 45.1% in the assay on SK-OV-3 ovarian; 35.3% in the assay on IGROV1 ovarian; 39.6% in the assay on OVCAR-3 ovarian; 80.1% in the assay on HS 578T breast; 19.7% in the assay with NCI/ADR-RES ovarian.
As to `CC1=CC(=O)C(C(C)C)=CC1=Nc1cc(Br)c(O)c(Br)c1`, the growth in the assay on SK-MEL-2 melanoma was 23.5%; with EKVX NSCLC, 44.1%; in the assay on SN12C renal it was 36.3%; in the assay with UO-31 renal, 48.4%; in the assay with TK-10 renal it was 93.2%; in the assay on CAKI-1 renal, 51.3%. Besides, the growth was -1.08% (active) in the assay on CCRF-CEM leukemia; 23.8% in the assay with MOLT-4 leukemia; -8.71% (active) with RPMI-8226 leukemia; 31.1% in the assay on OVCAR-8 ovarian; 29.4% with OVCAR-5 ovarian; 37.2% in the assay with OVCAR-4 ovarian. In addition, the growth with SK-OV-3 ovarian is 19.6%; in the assay with IGROV1 ovarian, 22.9%; in the assay on NCI/ADR-RES ovarian, -22.9% (active).
